In PubChem BioAssay (NCATS):
Records with an inconclusive call do not appear. Where a call stands in place of a potency, no number is given. Calls of active or inactive are those of the source. Unless noted, calls follow the shape of the dose curve; as a rule, active = well fitted curve in the direction sought with a large enough effect; inconclusive = small, poorly fitted or top-dose-only effect, or another doubt; inactive = no such curve, though single readings can be large; an effect the other way counts as inactive or inconclusive.

Assays:
[1] = molecular target: Glutaminase kidney isoform, mitochondrial (Homo sapiens) (UniProt O94925); test: qHTS for Inhibitors of Glutaminase (GLS): LOPAC Validation (AID 624146); also: nearly all actives have a fitted effect of over 60% in size; also: potency is read from the fitted curve at half-maximal effect
Chain of Glutaminase kidney isoform, mitochondrial (Homo sapiens) (O94925 whole entry, looked up, canonical isoform): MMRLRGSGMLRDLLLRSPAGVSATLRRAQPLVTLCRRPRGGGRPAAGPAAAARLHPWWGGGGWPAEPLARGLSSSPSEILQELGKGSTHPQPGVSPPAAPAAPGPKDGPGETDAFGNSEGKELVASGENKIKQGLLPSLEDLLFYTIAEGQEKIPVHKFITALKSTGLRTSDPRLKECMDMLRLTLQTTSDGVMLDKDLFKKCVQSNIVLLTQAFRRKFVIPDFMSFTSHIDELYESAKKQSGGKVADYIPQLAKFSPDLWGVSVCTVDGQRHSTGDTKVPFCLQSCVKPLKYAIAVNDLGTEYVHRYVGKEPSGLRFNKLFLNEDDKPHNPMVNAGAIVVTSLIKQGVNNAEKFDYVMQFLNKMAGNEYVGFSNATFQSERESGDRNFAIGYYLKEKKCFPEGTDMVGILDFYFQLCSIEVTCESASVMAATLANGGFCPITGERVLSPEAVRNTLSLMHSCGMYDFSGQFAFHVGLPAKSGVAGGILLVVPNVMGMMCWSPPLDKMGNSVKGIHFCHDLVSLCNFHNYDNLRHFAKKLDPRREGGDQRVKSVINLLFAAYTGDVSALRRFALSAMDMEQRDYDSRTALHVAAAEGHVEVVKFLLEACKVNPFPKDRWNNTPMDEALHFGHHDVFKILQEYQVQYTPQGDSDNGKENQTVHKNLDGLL
In short: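 Two-point fluorescence kinetic (t0, 30 min RT) for hKGA; glutamate detected via glutamate oxidase–HRP–Amplex Red. Substrate: 1 mM L-glutamine solution; buffer 45 mM KH2PO4, pH 8.2.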

[2] = qHTS of Trypanosoma Brucei Inhibitors: LOPAC Validation (AID 624147)
In short: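 ADP (130 uM final) triggers the TbPYK reaction after compound addition; incubation is 45 min at room temperature. Kinase-Glo Plus is then added and luminescence imaged. Normalized data are fitted to concentration-effect curves.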

[3] = molecular target: Glucagon-like peptide 1 receptor (Homo sapiens) (UniProt P43220); test: qHTS of GLP-1 Receptor Agonists: LOPAC Validation (AID 624148);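 also: higher luminescence signal means agonism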
Chain of Glucagon-like peptide 1 receptor (Homo sapiens) (P43220 whole entry, looked up): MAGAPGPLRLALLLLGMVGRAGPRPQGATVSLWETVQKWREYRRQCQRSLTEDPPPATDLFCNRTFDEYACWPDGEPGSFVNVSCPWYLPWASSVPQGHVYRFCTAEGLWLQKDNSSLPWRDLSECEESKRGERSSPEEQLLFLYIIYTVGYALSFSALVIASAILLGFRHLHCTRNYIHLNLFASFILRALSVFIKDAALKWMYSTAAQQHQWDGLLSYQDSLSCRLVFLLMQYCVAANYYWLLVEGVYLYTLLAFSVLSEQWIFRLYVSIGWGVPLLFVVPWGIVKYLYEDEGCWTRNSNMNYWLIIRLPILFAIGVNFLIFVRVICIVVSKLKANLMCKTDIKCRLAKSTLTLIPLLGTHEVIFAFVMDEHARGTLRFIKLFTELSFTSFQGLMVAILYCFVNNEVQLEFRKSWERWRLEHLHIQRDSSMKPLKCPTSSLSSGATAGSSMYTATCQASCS
In short: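 HEK293 cells stably co-expressing GLP-1R and a cAMP-responsive luciferase reporter, plated 12 hours before compound, then incubated 4-6 hr at 37 deg C. Luminescence read 12 min after detection reagent.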

[4] = qHTS of Nrf2 Activators: LOPAC Validation (AID 624149)
In short: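 ARE reporter activation measured in AREc32 firefly luciferase cells after 24 hr compound exposure; Steady-Glo luminescence.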

[5] = HTS Assay for Allosteric Antagonists of the Human D2 Dopamine Receptor: Hit Validation in HTRF (AID 624455);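 also: stable D1 dopamine receptor cell line scored for blocking the D1 response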
In short: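 Signal from an HTRF read-out in D1-expressing stable cells gave hit activity as inhibition of the D1 response.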

[6] = Cytotoxicity counterscreen for NFkB agonists and antagonists (AID 624476);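 also: cells exposed to compound for 48 hours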; also: potency is read from the fitted curve at half-maximal effect
[7] = Cell Proliferation Assay against the TMD8 Cell Line (AID 651645); conditions: TMD8 DLBCL cell line proliferation/viability; at 46.1 µM (top of the series) unless noted;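 also: cells exposed to compound for 48 h before reading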
In short: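 500 TMD8 cells/well, RPMI + Glutamax, no phenol red, 5% FBS; cpd added immediately; 48 h, 37C, 5% CO2; CellTiter-Glo, luminescence. Controls: DMSO = 100%, bortezomib 9.2 uM final = 0%.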

[8] = qHTS Assay for Identification of Small Molecule Antagonists for NFkB Signaling Pathway. (AID 624479; calls by dose curve;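 also: pathway stimulated with TNF alpha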; also: potency is read from the fitted curve at half-maximal effect)
[9] = qHTS Assay for Identification of Small Molecule Agonists for NFkB Signaling Pathway. (AID 624478);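 also: compounds tested together with TNF alpha at its EC50 of 10 pM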
In short: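 Cells carrying an NFkB response element-driven beta-lactamase gene are co-treated with compound and 10 pM TNF alpha for 5 h, and reporter activity is then read as 460 and 530 nm fluorescence.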

Structure (SMILES): CC(=O)[C@H]1CCC2C3CC[C@H]4C[C@H](O)CC[C@]4(C)C3CC[C@@]21C (stereo partly drawn)
- Potency [1]: inactive
- outcome [2]: inactive
- outcome [3]: inactive
- outcome [4]: inactive

Structure (SMILES): CC[C@@]1(O)C(=O)OCc2c1cc1n(c2=O)Cc2cc3ccccc3nc2-1
- Potency [1]: inactive
- outcome [2]: inactive
- outcome [3]: inactive
- outcome [4]: inactive

Structure (SMILES): Oc1ccc2c3c1O[C@H]1c4[nH]c5c(c4C[C@@]4(O)[C@@H](C2)N(CC2CC2)CC[C@]314)C[C@@]1(O)[C@H]2Cc3ccc(O)c4c3[C@@]1(CCN2CC1CC1)[C@H]5O4
- Potency [1]: 12.6 µM (active)
- outcome [2]: inactive
- outcome [3]: inactive
- outcome [4]: inactive
- Potency [5]: inactive

Structure (SMILES): Cn1cnc(CCN)c1
- Potency [1]: inactive
- outcome [2]: inactive
- outcome [3]: inactive
- outcome [4]: inactive

Structure (SMILES): C[C@]12N[C@H](Cc3ccccc31)c1ccccc12
- Potency [1]: inactive
- outcome [2]: inactive
- outcome [3]: inactive
- outcome [4]: inactive

Structure (SMILES): O=C(Cc1ccc(Cl)c(Cl)c1)N1CCCCC1CN1CCCC1 (stereo not drawn)
- Potency [1]: inactive
- outcome [2]: inactive
- outcome [3]: inactive
- outcome [4]: inactive

Structure (SMILES): NC(N)=NOCCC(N)C(=O)O (stereo not drawn)
- Potency [1]: inactive
- outcome [2]: inactive
- outcome [3]: inactive
- outcome [4]: inactive
- Potency [5]: inactive

Structure (SMILES): O=C1CCCN1CC#CCN1CCCC1
- Potency [1]: inactive
- outcome [2]: inactive
- outcome [3]: inactive
- outcome [4]: inactive

Structure (SMILES): C[C@@H](N)Cc1cnc[nH]1
- Potency [1]: inactive
- outcome [2]: inactive
- outcome [3]: inactive
- outcome [4]: inactive

Structure (SMILES): COc1ccc2c(c[n+](C)c3c4cc5c(cc4ccc23)OCO5)c1OC
- Potency [1]: 3.16 µM (active)
- outcome [2]: inactive
- outcome [3]: inactive
- Potency [6]: 23.5 µM (active)
- viability (% of control) [7]: 3.33%

Structure (SMILES): C[C@]12CCC3C(CC[C@H]4C[C@H](O)CC[C@]34C)C1CC[C@@H]2C(=O)CO (stereo partly drawn)
- Potency [1]: inactive
- outcome [2]: inactive
- outcome [3]: inactive
- outcome [4]: inactive

Structure (SMILES): S=C(NC1CCCCC1)N1CCC(c2cnc[nH]2)CC1
- Potency [1]: inactive
- outcome [2]: inactive
- outcome [3]: inactive
- outcome [4]: inactive

Structure (SMILES): CCCCc1ccc(C(=O)O)nc1
- Potency [1]: inactive
- outcome [2]: inactive
- outcome [3]: inactive
- outcome [4]: inactive

Structure (SMILES): NCCc1c[nH]c2ccc(O)cc12
- Potency [1]: inactive
- outcome [2]: inactive
- outcome [3]: inactive
- outcome [4]: inactive

Structure (SMILES): C[N+]1(C)C2CCC1CC(OC(=O)C(CO)c1ccccc1)C2 (stereo not drawn)
- Potency [1]: inactive
- outcome [2]: inactive
- outcome [3]: inactive
- outcome [4]: inactive

Structure (SMILES): O=C(O)CC[N+](=O)[O-]
- Potency [1]: inactive
- outcome [2]: inactive
- outcome [3]: inactive
- outcome [4]: inactive

Structure (SMILES): O=C(N[C@H]1CN2CCC1CC2)c1ccc(Cl)cc1
- Potency [1]: inactive
- outcome [2]: inactive
- outcome [3]: inactive
- outcome [4]: inactive

Structure (SMILES): COc1cc(C(O)CN)ccc1O (stereo not drawn)
- Potency [1]: 2.24 µM (active)
- outcome [2]: inactive
- outcome [3]: inactive
- outcome [4]: inactive

Structure (SMILES): NC(=NCCC[C@H](N)C(=O)O)N[N+](=O)[O-]
- Potency [1]: inactive
- outcome [2]: inactive
- outcome [3]: inactive
- outcome [4]: inactive
- Potency [5]: inactive

Structure (SMILES): NC1CCc2cc(O)c(O)cc2C1 (stereo not drawn)
- outcome [3]: inactive
- outcome [4]: inactive

Structure (SMILES): CC[C@H](CO)Nc1nc(NCc2ccccc2)c2ncn(C(C)C)c2n1
- Potency [8]: 11.9 µM (active)

Structure (SMILES): Nc1nc(-c2nn(Cc3ccccc3F)c3ncccc23)nc(N)c1N1CCOCC1
- viability (% of control) [7]: 91.5%

Structure (SMILES): CN[C@@H]1C[C@@H](c2ccc(Cl)c(Cl)c2)c2ccccc21
- outcome [2]: inactive
- outcome [3]: inactive
- outcome [4]: inactive

Structure (SMILES): Cc1cnc(Nc2ccc(F)cc2Cl)nc1-c1c[nH]c(C(=O)N[C@H](CO)c2cccc(Cl)c2)c1
- Potency [6]: 26.4 µM (active)
- Potency [8]: 16.8 µM (active)

Structure (SMILES): C1=CCOCc2cc(ccc2OCCN2CCCC2)Nc2nccc(n2)-c2cccc(c2)OCC1
- Potency [8]: 0.943 µM (active)

Structure (SMILES): CC1CC(C)C(=O)C(C(O)CC2CC(=O)NC(=O)C2)C1 (stereo not drawn)
- Potency [6]: inactive
- outcome [9]: inactive
- Potency [8]: 1.09 µM (active)
- viability (% of control) [7]: 1.51% [at 92.2 µM]

Structure (SMILES): CCCCN1CCC(CNC(=O)c2c3n(c4ccccc24)CCCO3)CC1
- viability (% of control) [7]: 119%

Structure (SMILES): CNCCc1ccc(O)c(O)c1
- Potency [1]: inactive
- outcome [2]: inactive
- outcome [4]: inactive

Structure (SMILES): CC(C)[C@]12O[C@H]1[C@@H]1O[C@]13[C@]1(O[C@H]1C[C@H]1C4=C(CC[C@@]13C)C(=O)OC4)[C@@H]2O
- Potency [6]: 0.0332 µM (active)
- outcome [9]: inactive
- Potency [8]: 0.0335 µM (active)
- viability (% of control) [7]: 3.13%

Structure (SMILES): Cc1c(C(=O)c2cccc3ccccc23)c2cccc3c2n1[C@H](CN1CCOCC1)CO3
- outcome [2]: inactive
- outcome [3]: inactive
- outcome [4]: inactive
- Potency [5]: inactive

Structure (SMILES): Cc1nc(-c2ccc(-c3ccc(C(=O)N4CCc5cc6c(cc54)C4(CCN(C)CC4)CO6)cc3)c(C)c2)no1
- Potency [6]: inactive
- outcome [9]: inactive
- viability (% of control) [7]: 2.26%

Structure (SMILES): C=CCON=C(C[C@H]1O[C@@H]2O[C@]3(C)CC[C@@H]4[C@H](C)CC[C@@H]([C@H]1C)[C@@]24OO3)[C@H]1O[C@@H]2O[C@]3(C)CC[C@H]4[C@H](C)CC[C@@H]([C@@H]1C)[C@@]24OO3
- outcome [9]: inactive
- Potency [8]: 16.8 µM (active)
- viability (% of control) [7]: 10.2%

Structure (SMILES): CCOc1ccc(Nc2nc(-c3c(C)nc4ccccn34)cs2)cc1
- Potency [8]: 0.335 µM (active)

Structure (SMILES): COCCn1c2c([n+](Cc3cnccn3)c1C)C(=O)c1ccccc1C2=O
- Potency [8]: 0.0047 µM (active)

Structure (SMILES): O=C(Oc1ccc([N+](=O)[O-])cc1)N1CCC(C(O)(c2ccc3c(c2)OCO3)c2ccc3c(c2)OCO3)CC1
- Potency [6]: inactive
- outcome [9]: inactive
- Potency [8]: inactive
- viability (% of control) [7]: 68.8%

Structure (SMILES): CC(Cc1ccc(O)cc1)NCC(O)c1cc(O)cc(O)c1 (stereo not drawn)
- Potency [1]: 4.47 µM (active)
- outcome [2]: inactive
- outcome [4]: inactive

Structure (SMILES): c1cc(-c2cnn3cc(-c4ccc(OCCN5CCCCC5)cc4)cnc23)ccn1
- Potency [8]: 9.43 µM (active)

Structure (SMILES): Cc1ccccc1-n1c(Cn2cnc3c(N)ncnc32)nc2cccc(C)c2c1=O
- Potency [6]: 13.2 µM (active)
- outcome [9]: inactive
- Potency [8]: inactive
- viability (% of control) [7]: 15.8%

Structure (SMILES): CC1=NN=C(c2ccc(N)cc2)c2cc3c(cc2C1)OCO3
- outcome [2]: inactive
- outcome [3]: inactive
- outcome [4]: inactive
- Potency [5]: inactive

Structure (SMILES): C[C@@]12O[C@@H](C[C@]1(O)CO)n1c3ccccc3c3c4c(c5c6ccccc6n2c5c31)CNC4=O
- Potency [8]: 1.49 µM (active)

Structure (SMILES): CC[C@@H](C(=O)O)C1CC[C@H](C)C([C@@H](C)[C@H](O)[C@H](C)C(=O)[C@H](CC)C2O[C@]3(C=C[C@@H](O)[C@]4(CC[C@@](C)(C5CC[C@](O)(CC)[C@H](C)O5)O4)O3)[C@H](C)C[C@@H]2C)O1 (stereo partly drawn)
- Potency [6]: 8.33 µM (active)
- Potency [8]: 11.9 µM (active)
